“And” between values parts separate entries of the source, which are not always exact repeats. Equal values may be shown once. In all, about 430,000 compounds went through this assay and about 2,600 (0.6%) were called active. The sample as a whole holds a higher share of actives than the screen did. Unmarked numbers belong to inactive results. Cut-off read from the data, not from the text of the source: active = inhibition mostly above about 37% (no sharp cut-off); inactive = mostly below about 20%.
Each compound was assayed on PriA–SSB C-terminal tail interaction (Klebsiella pneumoniae) (assay: inhibitors of Klebsiella pneumoniae PriA binding to SSB C-terminal tail, primary screen, biochemical, AlphaScreen (AID 1272365;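 note: plate controls were negative control peptide for no effect and reference peptide for full effect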)). Details: AlphaScreen SSBct-PriA binding, biotinylated peptide; at 33 µM, hits give high values.
Compound `CC(=O)Nc1ccc(N2C(=O)c3cccc4cccc(c34)C2=O)cc1` has an inhibition of 5%. Work on `Cc1ccc(OCc2nc(C#N)c(N3CCCC3)o2)cc1` yielded an inhibition of -11.1%. `O=C(NCCCn1ccnc1)C(=O)NCC1OCCN1S(=O)(=O)c1cc(F)ccc1F` (stereo not given) was tested, and the inhibition was 70.1% (active). Work on `COc1cccc(C(=O)N2CC(c3nc(-c4ccccn4)no3)C2)c1` yielded an inhibition of -10%. With `CC1(C)C(=O)NCCN1C(=O)Cc1ccc2c(c1)OCO2` the inhibition was -2% and -8%. `CCOC(=O)c1c(NC(=O)CSc2nnc(CN3CCOCC3)n2C)sc2c1CCCC2` gave an inhibition of -3.23%. `Cc1ccccc1-n1c(O)c(C=CC=Nc2ccccc2)c(=O)[nH]c1=O` gave an inhibition of 4.92%. Work on `CCC(=O)N1CCc2ccc(NC(=O)CCC3CCCC3)cc2C1` yielded an inhibition of -6%. `O=C(O)C(NC(=O)c1ccc(Cl)cc1)=C(Cl)Cl` showed an inhibition of -6%. `COc1cccc2cc(C(=O)C3=C(O)C(=O)N(CCN(C)C)[C@@H]3c3ccccc3F)oc12` showed an inhibition of -20%. For `O=C(CC1(n2cccc2)CCOCC1)Nc1nc(-c2ccccn2)cs1`, the inhibition was 109% (active). For `CCOC(=O)N1CCC(NC(=O)Cc2csc(Nc3ccc(F)cc3)n2)CC1`, the inhibition was 2%. `COc1cc(NC(=O)Cc2c(C)noc2C)ncn1` was tested, and the inhibition was -19%. Compound `COc1ccc(S(=O)(=O)N2CCOCC2)cc1NC(=O)Cc1coc2cc(C)ccc12` has an inhibition of -2.71%. In the case of `O=C(NN=Cc1cc(Cl)cc([N+](=O)[O-])c1O)c1cccc(S(=O)(=O)N2CCOCC2)c1`, the inhibition is reported as 41.7% (active). Compound `COc1ccc2oc(-c3csc(NC(=O)c4ccc(N5C(=O)CCC5=O)cc4)n3)cc2c1` has an inhibition of 6%. `CCCNS(=O)(=O)c1ccc2c(c1)CCCN2C(C)=O` showed an inhibition of -6.74%. For `CC1Oc2ccccc2OC1C(=O)N1CCN(c2nc3c(S(C)(=O)=O)cccc3s2)CC1` (stereo not given), the inhibition was -4%. For `Cc1cccc(C(=O)Nc2nnc(Cc3c[nH]c4ccccc34)s2)c1`, the inhibition was 6.73%. Compound `O=C1c2ccccc2C(=O)c2c1cccc2N1CCN(Cc2ccccc2)CC1` has an inhibition of 50.5%. `COc1ccc(NC(=O)Nc2nnc(SCC(=O)Nc3cccc([N+](=O)[O-])c3)s2)cc1` showed an inhibition of -16%. Compound `Cc1ccc(C)c(CSc2nnc3n(C)c(=O)c4ccc(C(=O)NC5CCCC5)cc4n23)c1` has an inhibition of 0%. For `Cc1cc(NC(=O)c2ccccc2Cl)n(-c2nc3c(cnn3-c3cccc(C)c3C)c(=O)[nH]2)n1`, the inhibition was 53% (active). For `COCCN1CCCc2ccc(NC(=O)c3cccc(OC)c3)cc21`, the inhibition was 53%. `COC(=O)c1ccc2c(=O)n(CCCC(=O)NCc3cccs3)c(=S)[nH]c2c1` gave an inhibition of -3%. In the case of `COc1ccc(-c2nc3n(c2Br)CCC3)cc1`, the inhibition is reported as 18.6%. For `COc1cc(NS(=O)(=O)CCc2ccccc2)ccc1N1CCCC1=O`, the inhibition was -16%. `Cc1cc(SCC(=O)N2CCCc3ccccc32)n2ncc(-c3ccccc3)c2n1` was tested, and the inhibition was -7%. Work on `Fc1cc(Br)ccc1NC(=S)Nc1cccnc1` yielded an inhibition of -8.39%. With `COc1ccc(-c2nnc(SC(=O)N3c4ccccc4Sc4ccccc43)o2)cc1` the inhibition was 42.2% (active). Work on `Cc1ccc(N2CCn3c2nc2c3c(=O)n(CCN3CCOCC3)c(=O)n2C)cc1Cl` yielded an inhibition of 0%. For `COC(=O)C1CCN(C(=O)CCc2csc3nc(-c4ccc(OC)cc4)cn23)CC1`, the inhibition was -11%. With `Cc1cc(C)n(-c2nc(N)cc(=O)[nH]2)n1` the inhibition was 73% (active). Compound `Clc1ccc(CN2CCCCCC2)cc1Cl` has an inhibition of -4.06%. `Cc1nc(-c2cccs2)sc1CNC(=O)c1ccc(=O)[nH]c1` gave an inhibition of 5%. With `COCCn1c(SCc2nc(-c3ccc(F)cc3)no2)nc2ccsc2c1=O` the inhibition was -36%. Compound `O=C(NCCc1ccccc1)NCCC(O)c1ccccc1` (stereo not given) has an inhibition of -6%. Compound `COc1cc(OC)cc(-c2noc(-c3cc(-c4cc(C)ccc4C)n[nH]3)n2)c1` has an inhibition of -13%. `Cn1cccc1-c1noc(CNC(=O)c2n[nH]c(=O)c3ccccc23)n1` gave an inhibition of -3%. `CCc1ccc(Nc2ccc([N+](=O)[O-])c3nonc23)cc1` was tested, and the inhibition was 79.3% (active). In the case of `CC(=NNC(=O)c1c[nH]c2ccccc12)c1ccccn1`, the inhibition is reported as 75.7% (active). For `CC(=O)Nc1nnc(Cc2ccc(F)cc2)o1`, the inhibition was 1%. For `N#Cc1nc(-c2cccc3ccccc23)oc1N`, the inhibition was -28.7%. In the case of `CCOc1cc(/C=C2/N=C(c3ccc(C(C)(C)C)cc3)OC2=O)cc(Cl)c1OS(C)(=O)=O`, the inhibition is reported as 62.1% (active). In the case of `O=C(OCC(=O)N1CCc2ccccc21)c1ccc([N+](=O)[O-])cc1`, the inhibition is reported as -10.4%. With `CCCS(=O)(=O)N1CCc2ccc(NC(=O)c3ccc(Br)o3)cc2C1` the inhibition was -14%. In the case of `O=C(Oc1cccc(C(=S)N2CCOCC2)c1)c1cccc(Cl)c1`, the inhibition is reported as 45.9% (active). `COc1ccccc1CNC(=O)CSc1nc2c(-c3ccccc3)c[nH]c2c(=O)n1C1CC1` showed an inhibition of -8%. Compound `O=C(Nc1nc(-c2ccccn2)cs1)c1ccc(-c2ccccc2)cc1` has an inhibition of -19%. In the case of `CCOC(=O)CNC(=O)NC1CC(=O)N(c2ccccc2)C1` (stereo not given), the inhibition is reported as 32%. With `COc1ccc(C)cc1NC(=O)Cc1csc(NS(=O)(=O)c2ccccc2)n1` the inhibition was 6%. `COc1ccc(CC(=O)NCC(c2ccsc2)N2CCc3ccccc3C2)cc1` (stereo not given) showed an inhibition of -5%. Work on `CN(C)CCCN(C(=O)c1ccccc1)c1nc2c(F)cc(F)cc2s1` yielded an inhibition of 5%. `COc1ccc(-c2nnc(SCC(=O)Nc3cccnc3Cl)n2C)cc1` was tested, and the inhibition was 2.83%. Compound `C=CCn1c(N=Cc2ccc(OC)cc2)nc2ccccc21` has an inhibition of 10.8%. `Cc1cc(C)c(S(=O)(=O)Nc2ccc3c(c2)CCCN3C(=O)c2ccco2)c(C)c1` gave an inhibition of 0%. For `CCCC(=O)OCC(=O)Nc1cc(Cl)ccc1[N+](=O)[O-]`, the inhibition was 42.6% (active). In the case of `CN1C(=O)C(C)(C)COc2ccc(NC(=O)c3ccc(Cl)cc3)cc21`, the inhibition is reported as 18%. For `COc1cc(OC)c2ccc(=O)oc2c1C(CCN1CCN(c2ccccc2)CC1)c1ccc2c(c1)OCO2` (stereo not given), the inhibition was 41.6% (active). In the case of `O=C(Nc1nnc(C2CCCO2)o1)c1sc2ccccc2c1Cl` (stereo not given), the inhibition is reported as 34%.

Source: PubChem BioAssay AID1272365 (Small Molecule Screening Facility, UW Madison, 2018)
